Results filed as inconclusive are left out. A number with no mark means an inactive call. The call rests on the fitted dose curve; in most records, active means well fitted curve in the direction sought with a large enough effect; inconclusive means small, poorly fitted or top-dose-only effect, or another doubt; inactive means no such curve, though single readings can be large or run the other way.
On the % scale 0 is the no-effect control and ±100 the full control effect.

Metallo-beta-lactamase type 2 (Klebsiella pneumoniae), sequence (C7C422 whole entry, looked up): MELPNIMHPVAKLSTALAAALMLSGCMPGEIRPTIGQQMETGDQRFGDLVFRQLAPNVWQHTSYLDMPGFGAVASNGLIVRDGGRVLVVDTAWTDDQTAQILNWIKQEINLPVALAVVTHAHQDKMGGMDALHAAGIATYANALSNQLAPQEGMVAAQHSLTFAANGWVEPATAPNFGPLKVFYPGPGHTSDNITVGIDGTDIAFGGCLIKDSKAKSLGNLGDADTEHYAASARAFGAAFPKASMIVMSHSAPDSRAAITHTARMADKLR

This test has as its target Metallo-beta-lactamase type 2 (Klebsiella pneumoniae) (UniProt C7C422). Briefly: qHTS to identify inhibitors of the New Delhi Metallo-beta-lactamase (NDM): assay validation screen against the NCATS LOPAC Collection (AID 1794843).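 Further: nitrocefin turnover by NDM-1 measured as 485 nm absorbance at plateau.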 The conditions noted are these: NDM-1 enzyme, nitrocefin hydrolysis, absorbance 485 nm; series mostly up to 38.4 µM; activity change, negative = inhibition: at the top concentration. The gist of the method: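 NDM-1 at 2 nM final in 50 mM HEPES pH 7.0, 1 uM ZnSO4, 0.01% Tween20, preincubated with LOPAC compounds pinned in DMSO; 50 uM nitrocefin (stock) added. Hydrolysis read as absorbance at 485 nm in the plateau phase.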
A general note: Quantitative high-throughput screening tests each substance at several concentrations.
Turning to `CC(C)(C)NCC(O)COc1cccc2[nH]c(=O)[nH]c12` (configuration not stated), the “activity change, negative = inhibition” value was -0.582%. With `O=c1[nH]c(=O)c2nc3ccccc3nc2[nH]1` the figure was 0.495%; with `C[C@@H](NCCc1ccc(O)cc1)[C@@H](O)c1ccc(O)cc1`, -10.9%. With `Nc1nc2[nH]c(=O)cnc2c(=O)[nH]1` the figure was 0.0494%. With `Cc1ccc([N+](=O)[O-])cc1S(=O)(=O)N(C)C` the figure was -1.74%; with `CCCCCCCCCC[Si](C)(C)CCC(=O)NC(Cc1ccc(C)cc1)c1ccccc1` (configuration not stated), -4.22%. Consider `c1ccc2c(c1)CC(N1CCN(c3cccc4c3OCCO4)CC1)C2`, for which the “activity change, negative = inhibition” value was 0.372%. With `NC1CCN(O)C1=O` (configuration not stated) the figure was -5.98%. `COc1cc(CC(=O)O)ccc1O`: the “activity change, negative = inhibition” value is 0.908%.

As to `NCCCCN=C(N)N`, the “activity change, negative = inhibition” value is 1.26%.

Regarding `CC[N+](CC)(CC)CC(=O)Nc1c(C)cccc1C`, the “activity change, negative = inhibition” value was -4.36%. With `NCCNS(=O)(=O)c1cccc2c(Cl)cccc12` the figure was 1.33%.

For the molecule `O=c1onc2cnc3ccccc3n12`, the “activity change, negative = inhibition” value is -2.72%. With `O=c1ccn([C@@H]2O[C@H](COP(=O)(O)OP(=O)(O)O)[C@@H](O)[C@H]2O)c(=O)[nH]1` the figure was -8.38%; with `CCCCCC[C@@H]([C@@H](C)O)n1cnc2c(N)ncnc21`, -5.62%.

With `Cn1c(=O)c2c(nc(/C=C/c3cccc(Cl)c3)n2C)n(C)c1=O`, the “activity change, negative = inhibition” value was -6.93%.

For the molecule `O[Si](CCCN1CCCCC1)(c1ccc(F)cc1)C1CCCCC1` (configuration not stated), the “activity change, negative = inhibition” value is 0.323%.

The record behind these values is PubChem BioAssay (NCATS).
